The source made the active and inactive calls. Unless noted, no rule for the calls is given here.
Legend:
[1] = test system: Wnt5a (protein binding on small-molecule microarray); assay: Wnt5a binders on small-molecule microarray, primary screen, biophysical, 635/667 nm fluorescence (AID 1142); conditions: 635 nm fluorescence, higher = more signal;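 also: fluorescence read at 667 nm with signal to noise per printed feature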
[2] = cell viability in Huh7 cells, primary screen, cytotoxicity control for HCV replication inhibitor project, CellTiter-Glo luminescence, basal, 48 h (AID 1143); conditions: Huh7 HCV replicon, higher = more signal, called active from +8 up or from −8 down;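 also: Huh7 hepatoma cells carrying a hepatitis C replication reporter with no stimulus; test concentration not given here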
[3] = P. aeruginosa biofilm formation inhibitors, primary screen, PAO1 strain, BacTiter-Glo luminescence, LB-PBS (AID 1144); conditions: 12 h, higher = more signal
[4] = CREB reporter modulators without forskolin, primary screen, cell-based, PC12, CRE-LacZ reporter, unstimulated (AID 1145); conditions: no forskolin, luminescence, 4.5 h, higher = more signal, called active from +8 up or from −8 down
[5] = CREB reporter modulators under forskolin, primary screen, cell-based, PC12, CRE-LacZ reporter, forskolin-stimulated (AID 1146); conditions: luminescence, 4.5 h, higher = more signal, called active from +8 up or from −8 down;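 also: PC12 cells with 6xCRE LacZ reporter stimulated by forskolin 10 µM; beta-galactosidase reporter signal reflecting CREB driven transcription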
[6] = target: Streptavidin (Streptomyces avidinii) (UniProt P22629); assay: streptavidin binders on small-molecule microarray, primary screen, artefact control for SMM compound annotation, biophysical, 635/667 nm fluorescence (AID 1147); conditions: streptavidin binding, higher = more signal;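 also: signal reflects streptavidin binding to arrayed compounds as a control protein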
Chain of Streptavidin (Streptomyces avidinii) (P22629 whole entry, looked up): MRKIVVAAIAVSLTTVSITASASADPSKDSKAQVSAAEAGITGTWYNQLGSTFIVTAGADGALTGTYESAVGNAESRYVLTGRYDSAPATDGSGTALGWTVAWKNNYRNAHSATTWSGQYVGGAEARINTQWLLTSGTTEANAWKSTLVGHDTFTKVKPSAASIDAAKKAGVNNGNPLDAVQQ

[7] = small-molecule binders of probe aInhba, primary screen, biochemical, small-molecule microarray, 635/667 nm fluorescence (AID 1148); conditions: higher = more signal;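 also: score merges 667nm spot fluorescence with signal-to-noise for antibody binding to printed compounds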
[8] = target: Torsin-1A (Homo sapiens) (UniProt O14656); assay: torsin A binders from cell lysate, primary screen, small-molecule microarray, wild-type, 635/667 nm (AID 1149); conditions: COS7 hTOR1A-WT lysate, 635 nm fluorescence, higher = more signal
Chain of Torsin-1A (Homo sapiens) (O14656 whole entry, looked up): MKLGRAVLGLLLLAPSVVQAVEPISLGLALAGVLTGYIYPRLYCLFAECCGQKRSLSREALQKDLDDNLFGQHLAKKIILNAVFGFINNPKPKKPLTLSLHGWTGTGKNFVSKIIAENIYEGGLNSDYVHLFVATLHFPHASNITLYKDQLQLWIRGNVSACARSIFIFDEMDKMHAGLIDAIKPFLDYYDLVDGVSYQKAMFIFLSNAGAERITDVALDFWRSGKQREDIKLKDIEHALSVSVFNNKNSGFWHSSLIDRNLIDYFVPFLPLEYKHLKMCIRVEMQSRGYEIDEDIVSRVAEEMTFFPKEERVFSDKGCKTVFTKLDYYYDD

[9] = target: Torsin-1A (Homo sapiens) (UniProt O14656); assay: small-molecule binders of mutant TOR1A in lysate, primary screen, cell lysate, small-molecule microarray, COS7 lysate, 635/667 nm fluorescence (AID 1150); conditions: COS7 hTOR1A mutant lysate, 635 nm fluorescence, higher = more signal;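 also: score pools 667 nm emission and signal to noise measuring lysate protein binding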
[10] = test system: Sonic hedgehog protein (Shh); assay: small-molecule binders of Shh protein, primary screen, biochemical, small-molecule microarray, 635/667 nm fluorescence (AID 1151); conditions: small-molecule microarray binding, 635 nm fluorescence; higher = more signal;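 also: Shh protein binding to compounds spotted on small-molecule microarray slides; score combines spot fluorescence intensity with signal-to-noise across triplicate slides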

SMILES	composite z-score [1]	z-score [2]	z-score [3]	z-score [4]	z-score [5]	composite z-score [6]	composite z-score [7]	composite z-score [8]	composite z-score [9]	composite z-score [10]
CS(=O)(=O)CCOC(=O)C1=CC(CCCO)=CC(c2ccc(CN3CCCC3)cc2)N(Cc2sc3ccccc3c2Cl)C=C1C(=O)OCCS(C)(=O)=O (stereo not given)	0.689	-1.29 (inactive)	1.13 (inactive)	2.08 (inactive)	0.274 (inactive)	2.48	0.794	1.4	2.18	1.18
Cc1ccc(S[C@]2(C(=O)NCC(F)(F)F)CC(=O)N(Cc3cc(C(F)(F)F)cc(C(F)(F)F)c3)[C@@H]2c2ccc(CO)cc2)cc1	-0.824	-0.262 (inactive)	0.75 (inactive)	0.182 (inactive)	-0.0993 (inactive)	-0.638	-0.0933	-1.5	-1.2	0.319
COCCOC(=O)N1C(=O)[C@@]2(c3cc(C#CC4(O)CCCCCC4)ccc31)[C@H](C(=O)Nc1nc3ccccc3s1)[C@H]1C(=O)O[C@H](c3ccccc3)[C@H](c3ccccc3)N1[C@@H]2c1ccc(O)cc1	0.62	-0.804 (inactive)	-0.374 (inactive)	0.245 (inactive)	7.33 (inactive)	0.857	0.117	0.878	0.753	1.52
CCOC(=O)C[C@H]1[C@H](OC(=O)c2ccc(C(=O)c3ccccc3)cc2)[C@@H](NC(=O)c2ccc3ccccc3n2)c2cc(OCCCO)ccc2N1C(=O)Cc1ccc(OC)cc1	-0.126	-0.124 (inactive)	0.458 (inactive)	-0.215 (inactive)	-0.357 (inactive)	0.982	-0.0521	-0.077	0.292	-0.381
O=C(O)[C@@H]1C[C@@H]2C(=O)N3CCC[C@H]3C(=O)N2[C@@H]1c1ccc(O)cc1	0.357	-2.79 (inactive)	0.235 (inactive)	0.0205 (inactive)	-1.18 (inactive)	0.262	0.0586	0.746	0.643	1.61
CCC1=C2CN(Cc3ccccc3)[C@@H](C(=O)Cc3ccccc3)C2C=CCC1 (stereo not given in full)	-0.245	-3.57 (inactive)	0.0518 (inactive)	-0.142 (inactive)	1.73 (inactive)	0.0145	-0.0331	-0.645	-0.124	0.553
Cc1ccc(S[C@]2(C(=O)NC(C)C)CC(=O)N(Cc3cc(C(F)(F)F)cc(C(F)(F)F)c3)[C@@H]2c2ccc(CO)cc2)cc1	0.0368	-0.523 (inactive)	0.0139 (inactive)	0.0655 (inactive)	0.832 (inactive)	-1.18	-0.121	-1.86	-1.78	-0.621
OCCCC1=CC(c2ccc(CN3CCCC3)cc2)N(Cc2cc3c(cc2Br)OCO3)CC1 (stereo not given)	0.268	-1.1 (inactive)	-0.808 (inactive)	-0.932 (inactive)	0.821 (inactive)	0.0246	-0.152	0.763	0.585	1.04
CCCCC(=C=CC[C@H](O)c1ccc(OCCO)cc1)CCO	-0.0188	-1.08 (inactive)	0.489 (inactive)	2.57 (inactive)	0.0098 (inactive)	-0.209	-0.0451	0.678	1.58	0.011
[N-]=[N+]=Nc1ccccc1C[C@]1(C(=O)O)COC(c2ccc(OCCCO)cc2)=N1	-0.0485	0.0518 (inactive)	-0.812 (inactive)	1.18 (inactive)	-0.313 (inactive)	-0.213	-0.0405	-2.54	-1.52	-1.14
COC(=O)[C@@H]1N=C(c2ccc(OCCCO)cc2)O[C@@H]1c1ccccc1	-0.508	-1.64 (inactive)	-1.06 (inactive)	-0.594 (inactive)	-1.38 (inactive)	-0.913	-0.0762	1.01	0.695	-0.703
CCCCC=C[C@@H](NC(=O)OCc1ccccc1Cl)c1ccccc1	1.45	-0.392 (inactive)	-0.146 (inactive)	0.394 (inactive)	1.02 (inactive)	0.484	0.592	-0.266	0.665	0.62
CCOC(=O)C1=C[C@@H](c2ccccc2)N(S(=O)(=O)c2ccc(C)cc2)[C@H]1c1ccc(OC)cc1	0.943	-2.61 (inactive)	0.173 (inactive)	-0.275 (inactive)	-0.0617 (inactive)	0.689	0.29	0.162	0.513	-0.0921
C=C(/C(=C/C[C@H](OC(=O)c1ccncc1)c1ccc(CO)o1)c1cnc2ccccc2c1)C(C)C	0.49	-0.259 (inactive)	-0.747 (inactive)	1.58 (inactive)	0.0737 (inactive)	1.42	0.0993	0.353	0.491	1.97
Cc1ccc(S[C@]2(C(=O)O)CC(=O)N(C3CCCCC3)[C@@H]2c2ccc(CO)cc2I)cc1	0.0473	-0.541 (inactive)	-0.64 (inactive)	-0.269 (inactive)	2.76 (inactive)	1.43	0.239	0.222	0.919	-0.342
Cc1ccc(C(C)CC(O)C2C=CC3C(=O)N(c4ccccc4)C(=O)C3N2Nc2ccccc2)o1 (stereo not given)	0.158	-2.95 (inactive)	-0.443 (inactive)	0.636 (inactive)	0.367 (inactive)	1.19	0.0792	0.145	1.11	-0.125
COc1ccc([Si](C)(C)[C@H]2[C@H](CC(=O)N(CCO)Cc3ccccc3)O[C@@]3(C(=O)N(C)c4c(Br)cc(C)cc43)[C@@H]2C)cc1	0.306	-5.69 (inactive)	-1.43 (inactive)	9.7 (active)	-2.49 (inactive)	0.527	-0.128	2.12	1.98	1.72
COCCOC(=O)N1C(=O)[C@@]2(c3cc(C#CCCO)ccc31)[C@H](c1ccc(OCCO)cc1)N1[C@H](c3ccccc3)[C@H](c3ccccc3)OC(=O)[C@H]1[C@@H]2C(=O)Nc1nc2ccccc2s1	0.508	-0.218 (inactive)	0.56 (inactive)	-0.618 (inactive)	-0.267 (inactive)	1.13	0.358	0.266	0.0474	1.97
CC(=O)NCCCC[C@@H]1NC(=O)[C@@H]2C[C@H](C(=O)NCCCCCN)[C@H](c3ccc(O)cc3)N2C1=O	0.66	-0.224 (inactive)	0.268 (inactive)	0.285 (inactive)	-0.389 (inactive)	0.977	0.221	1.14	1.54	1.52
CC(C)[Si](C#C[Si](C(C)C)(C(C)C)C(C)C)(O[C@H](c1ccccc1)c1cn(Cc2ccccc2)nn1)C(C)C	-0.0366	-0.071 (inactive)	-1.32 (inactive)	-0.752 (inactive)	-0.166 (inactive)	0.652	-0.016	0.412	0.107	0.558
CO[C@H]1O[C@H](CO)[C@@H](OC(=O)Nc2ccc3c(c2)OCO3)[C@H](OC(=O)Nc2ccc3c(c2)OCO3)[C@@H]1OC(=O)Nc1ccc2c(c1)OCO2	0.523	-2.3 (inactive)	0.506 (inactive)	0.643 (inactive)	-1.48 (inactive)	1.11	-0.0087	0.967	1.05	0.164
CC(=O)N1CC2(CC2)CC1c1ccccc1 (stereo not given)	0.898	-0.283 (inactive)	0.108 (inactive)	0.397 (inactive)	-0.366 (inactive)	0.547	0.507	0.192	0.421	-0.515
COc1ccc(C(=O)Nc2ccc(CN3C(=O)[C@]4(O[C@H](CC(=O)N5Cc6ccccc6C[C@H]5CO)[C@@H]([Si](C)(C)c5ccc(OC)cc5)[C@@H]4C)c4ccccc43)cc2)cc1	0.307	-3.81 (inactive)	0.556 (inactive)	-0.011 (inactive)	-0.6 (inactive)	0.134	-0.132	0.851	0.93	2.04
CC(C)N1CC=CC23O[C@@H]4C=CCCOC(=O)C4[C@H]2C(=O)N(CCCO)[C@@H]3C1=O (stereo not given in full)	-0.352	-2.89 (inactive)	-0.614 (inactive)	-0.749 (inactive)	-0.313 (inactive)	-0.912	-0.0933	-1.02	-0.457	0.403
CCOC(=O)C=Cc1cccc(C)c1O	-0.0909	-4.73 (inactive)	-1.02 (inactive)	0.472 (inactive)	-0.631 (inactive)	-0.259	-0.0375	0.299	0.777	0.219
Cc1ccc(S[C@]2(C(=O)NCc3ccccc3)CC(=O)N(C3CCCCC3)[C@@H]2c2ccc(CO)cc2I)cc1	0.301	-4.53 (inactive)	-0.183 (inactive)	0.389 (inactive)	1.01 (inactive)	1.5	-0.0221	0.0358	0.944	0.259
[N-]=[N+]=NCc1ccccc1C[C@@]1(C(N)=O)N=C(c2ccc(OCCCO)cc2)O[C@@H]1c1ccccc1	-0.182	-3.28 (inactive)	0.103 (inactive)	0.498 (inactive)	-0.0576 (inactive)	0.559	0.144	0.754	1.22	-0.671
CC(CO)N1C(=O)[C@]2(C)C3C(=O)OCCC/C=C\[C@H]3OC23C=CCN(c2ccc(Cl)cc2)C(=O)[C@@H]13 (stereo not given in full)	-0.313	0.612 (inactive)	-1.53 (inactive)	0.187 (inactive)	-0.592 (inactive)	-0.741	-0.316	-0.775	-0.734	0.0223
COc1ccc(CCNC(=O)[C@@H]2c3ccccc3C(=O)N(C3CCCCC3)[C@H]2c2ccc(CO)cc2)cc1	0.378	-2.93 (inactive)	-0.0661 (inactive)	-0.295 (inactive)	-0.582 (inactive)	-0.11	-0.0087	-0.78	0.767	-0.0203
O=C1N(Cc2ccccc2)c2ccccc2C[C@]12N=C(c1ccc(OCCCO)cc1)O[C@@H]2c1ccccc1	0.0361	-4.72 (inactive)	-0.126 (inactive)	1.75 (inactive)	-1.08 (inactive)	0.0469	-0.0221	-0.569	0.812	0.837

Source: PubChem BioAssay
